Experimental data published in ChEMBL document CHEMBL4513216, “Probing the Open Global Health Chemical Diversity Library for Multistage-Active Starting Points for Next-Generation Antimalarials” (ACS Infect Dis, 2020).
Screen size: about 69,000 compounds; about 8,600 (12%) showed an effect of 50% or more. The sample holds strong results, similar compounds and a random draw of the others, so the mix is not that of the screen.

Test system: Plasmodium berghei
Assay: Screen against P. berghei liver stage (PbLuc), transformed with Luciferase, at 10uM
Type: functional, HepG2
Conditions: tested at 10 uM

Row | SMILES | INHIBITION
1 | Cc1noc(Cl)c1CCC(=O)N1CCC(Nc2cccnn2)CC1 | -5.07%
2 | COc1ccc(-n2cnnc2SCC(=O)NC(C)C)cn1 | 64.5%
3 | Cc1noc(C)c1CCC(=O)N1CCOCC1CCc1cnccn1 (stereo unspecified) | 25.8%
4 | COCCN1CCCc2sc(C(=O)N3CCCN(C)CC3)nc21 | 5.36%
5 | COCCNc1nc2c(c(NCc3ccncc3)n1)CCNCC2 | -3.19%
6 | COc1ncc(-c2nccn2C(C)CCn2cccn2)cn1 (stereo unspecified) | 66.9%
7 | CN(Cc1nc(-c2ccccc2)no1)Cc1cnc(N2CCOCC2)s1 | 25.8%
8 | O=c1cc(Cn2cncn2)nc2n1CCCN(Cc1ccsc1)C2 | 12.7%
9 | COC(=O)C(CNC(=O)Nc1nncs1)Cc1cccc(C)c1 (stereo unspecified) | 76.8%
10 | Cc1nn(C)c(C)c1CNC(=O)c1cc(NC(=O)C2CC2)n(C)n1 | 31.35%
11 | CN1CCCN(c2nc(C3CCCC3)nc3c2cnn3C)CC1 | 26.4%
12 | CCN1Cc2cc(F)ccc2N(C(C)=O)CCC1=O | 23%
13 | O=C(NCCC1CN(C2CCCC2)CCO1)c1c[nH]c(=O)[nH]c1=O (stereo unspecified) | 8.08%
14 | CN1C(=O)CC(c2ccccc2)C12CCN(CC1CCOCC1)CC2 (stereo unspecified) | -7.28%
15 | CCCn1ccnc1-c1cccc(NC(=O)C2CCCOC2)c1 (stereo unspecified) | 55%
16 | CCc1nc(CN(C)Cc2nnc(-c3cccs3)o2)cs1 | 7.81%
17 | CN1CCc2c(C#N)c(NCCCN3CCOCC3)n3cnnc3c2C1 | 3.95%
18 | CC(Cn1ccnc1)NC(=O)N(C)Cc1ccc2c(c1)OCCO2 (stereo unspecified) | 36.1%
19 | COCCNC(=O)NC1(c2nc(C)no2)CCCCC1 | 19.2%
20 | O=C(c1ccc(-n2cnnn2)cc1)N1CCCC(n2ccnc2)C1 (stereo unspecified) | 26.4%
21 | Cc1cccc(CNCC2COC3(CCCC3)O2)c1C (stereo unspecified) | 50%
22 | COCCNC(=O)[C@@H]1CN(Cc2sccc2C)C[C@H]2OCC[C@H]21 | 16.8%

Row | SMILES | INHIBITION
23 | Cn1ccc(CN2CCCC23CCN(Cc2cccc(F)c2)CC3)n1 | 56.6%
24 | Cc1noc(C)c1C[S+]([O-])Cc1cn2cccc(C)c2n1 (stereo unspecified) | -41.7%
25 | c1ccc(COC[C@@H]2CCC[C@]23CN(Cc2nccs2)CCO3)nc1 | 74.2%
26 | CCO[C@H]1CN(C)C[C@@H]1NC(=O)c1cc(C)nc2ccc(C)cc12 | 28.4%
27 | Cc1nn(-c2ccccc2)c(C)c1-c1ccnc(N2CCC(O)CC2)n1 | 20.2%
28 | COCCOc1nc(-c2ccccc2Cl)no1 | 14.9%
29 | Cc1cccnc1Nc1nccc(C2CN(CC(N)=O)C2)n1 | -4.51%
30 | CCOc1ccc(NC(C)c2nnnn2-c2ccccc2)cc1CO (stereo unspecified) | 20.9%
31 | COc1ccc2c(c1)NC(C1CCN(C(=O)C3CC3)CC1)NS2(=O)=O (stereo unspecified) | -30.9%
32 | CCOC(=O)c1ccc(S(=O)(=O)NCc2cccnc2N(C)C)cc1 | 83.2%
33 | CC(C)NC(=O)N1CCN(C(=O)C(C)C)CC2(CC(=O)N(C)C2)C1 (stereo unspecified) | 22.2%
34 | Cc1cc(N2CCCC2)nc(CNS(=O)(=O)Cc2ccccc2)n1 | 81%
35 | CCOCC1CN(c2ncccn2)Cc2cnn(CC3CCOCC3)c21 (stereo unspecified) | 22.5%
36 | CCCn1nccc1-c1cnc(CC2CCN(C(C)=O)C2)cn1 (stereo unspecified) | 19.3%
37 | CN(C)C(C)(C)CNCc1c[nH]nc1-c1cc2ccccc2o1 | 36.9%
38 | CCS(=O)(=O)NCc1nc(C)cc(N2CCCCC2)n1 | 75.2%
39 | CS(=O)(=O)N1CC2(CCN(CC3CCCCC3)CC2)Cc2ccccc21 | 46.6%
40 | CC(C)(C)NC(=O)c1cnc2n1CCCC2 | -107%
41 | CCN(CC)S(=O)(=O)c1ccc(C(F)(F)F)cc1C#N | 27.6%
42 | Cc1nn(C)cc1-c1cc(C(F)(F)F)nc(NC2CCN(C)CC2)n1 | 40.5%
43 | CCn1nnc2c1C(COCCN(C)C)CN(c1nncs1)C2 (stereo unspecified) | 57.1%
44 | O=C(C1CNCCN1C(=O)CCc1cccnc1)N1CCOCC1 (stereo unspecified) | 42.1%

Row | SMILES | INHIBITION
45 | COc1ccc(CN2CCN(C(C)=O)CC2)cc1SC(F)(F)F | 21.9%
46 | Cc1cc2c(=O)n(CC(=O)N3CCn4cccc4C3C(C)C)cnc2s1 (stereo unspecified) | 3.4%
47 | Cc1cccc(CN2CC[C@@H]3[C@@H](CO[C@H]3CNc3ncccn3)C2)n1 | 18.4%
48 | CCc1nnc2n1CCN(Cc1cccc3c1OCCO3)C2 | 50.35%
49 | O=C1CC2(CCCCN2C(=O)c2cccs2)CN1CC1CC1 (stereo unspecified) | 11.2%
50 | COc1ccc(CNC(=O)Nc2cccnc2N2CCCC2)cc1 | 19.2%
51 | Cc1cc(NCC2(O)CCOCC2)c2ccccc2n1 | 26%
52 | CCOc1cc(NC(=O)C2CC(=O)N(c3cccc(OC)c3)C2)ncn1 (stereo unspecified) | 45.7%
53 | COc1cc(C(=O)NS(=O)(=O)c2cccc(C#N)c2)cc(OC)c1C | 22.3%
54 | CCOC(=O)N1CCN(C(=O)c2ccc3ccn(C)c3c2)CC1 | 38.5%
55 | Cc1nc(C)n(CC2CN(Cc3ccccc3OC(C)C)CCO2)n1 (stereo unspecified) | 26.5%
56 | Cc1sc(Br)cc1S(=O)(=O)NCCN | 45%
57 | CCN(CC1CCCN(CCc2cccc(OC)c2)C1)C(=O)CN(C)C (stereo unspecified) | 16%
58 | Nc1c(N2CCCCC2)ncnc1N1CCOCC1 | 10.5%
59 | O=C(Nc1cccnc1)[C@H]1C[C@H]2CN(C(=O)NC3CCCC3)C[C@@H]1O2 | 9.67%
60 | COCCNC(=O)C1CN(Cc2cccc(C)n2)Cc2ccnn2C1 (stereo unspecified) | 7.77%
61 | CC(C)c1nnc(CN2CCCC(c3cc(C(N)=O)[nH]n3)C2)o1 (stereo unspecified) | 33.7%
62 | Cc1nn(C)c(C)c1C1CCCN1Cc1nc(N)c2ccccc2n1 (stereo unspecified) | 23.4%
63 | Cc1ncc2c(n1)CN(CC(=O)NCCOc1ccccc1)CC2 | -3.7%
64 | NC(=O)CN1CCCN(C(=O)Cc2ccc(F)cc2)CC1 | 5.03%
65 | CSc1ccc(CCN2CCN([C@H]3CCCC[C@@H]3O)CC2)cc1 | 25.1%
66 | CCC/C=C/c1ccc(CN2CCN(C)CC2)cn1 | -13.2%
